# Results from article PMC7862700, “An all-to-all approach to the identification of sequence-specific readers for epigenetic DNA modifications on cytosine”.
# Assays:
# Assay in all cases: DAPPL (digital affinity profiling via proximity ligation, sequencing); 10 mM Tris-HCl pH 7.5, 50 mM NaCl, 1 mM DTT, 4% glycerol, room temperature, 30 min; GST-TFs on glutathione beads, 16-mer random dsDNA library, 0.1% formaldehyde crosslink after washing; high values mean tight binding
# [1] = biological target: T1, FEV (Homo sapiens, UniProt Q99581 1-238); conditions: protein: recombinant; tags: N-terminal GST; dsDNA, one strand shown
# T1 sequence: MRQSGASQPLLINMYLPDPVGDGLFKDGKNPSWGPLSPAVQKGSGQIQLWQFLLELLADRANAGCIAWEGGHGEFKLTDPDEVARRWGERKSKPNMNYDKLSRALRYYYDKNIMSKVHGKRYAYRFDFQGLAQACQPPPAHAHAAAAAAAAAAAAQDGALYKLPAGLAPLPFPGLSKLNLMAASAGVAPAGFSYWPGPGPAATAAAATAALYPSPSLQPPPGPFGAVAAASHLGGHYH
# Procedure, shortened: (§1)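 Human transcription factors fused to GST were expressed in yeast, captured on glutathione beads, given DNA barcodes and pooled with a GST-only negative control. Pools were incubated with 200 nmole of a 16-mer random double-stranded DNA library in Tris/NaCl/DTT/glycerol buffer at room temperature for 30 min. They were then washed, crosslinked with 0.1% formaldehyde, proximity-ligated (BsaI/T4 ligase, 1 h, 37 °C), PCR-amplified and sequenced on an Illumina NextSeq500. Binding signal is each 6-mer's read frequency for a factor divided by its frequency for the GST control.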
# [2] = biological target: ETV5 (Homo sapiens, UniProt P41161 1-510); conditions: protein: recombinant; tags: N-terminal GST; dsDNA, one strand shown
# ETV5, sequence (P41161 whole entry): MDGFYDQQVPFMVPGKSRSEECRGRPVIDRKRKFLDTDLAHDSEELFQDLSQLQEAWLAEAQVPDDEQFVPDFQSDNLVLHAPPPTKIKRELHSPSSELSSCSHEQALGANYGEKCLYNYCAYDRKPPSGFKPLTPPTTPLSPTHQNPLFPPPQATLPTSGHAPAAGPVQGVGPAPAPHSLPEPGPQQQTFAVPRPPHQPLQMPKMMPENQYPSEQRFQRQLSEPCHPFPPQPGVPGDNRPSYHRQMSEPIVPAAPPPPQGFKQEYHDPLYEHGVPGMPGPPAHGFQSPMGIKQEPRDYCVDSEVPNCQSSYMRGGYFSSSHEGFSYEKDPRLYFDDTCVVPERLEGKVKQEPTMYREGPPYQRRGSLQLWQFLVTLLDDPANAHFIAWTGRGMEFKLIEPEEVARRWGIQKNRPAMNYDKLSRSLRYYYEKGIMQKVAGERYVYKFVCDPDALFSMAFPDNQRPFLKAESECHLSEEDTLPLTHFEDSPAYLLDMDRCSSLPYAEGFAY
# Procedure, shortened: as §1
# [3] = biological target: HSF1 (Homo sapiens, UniProt Q00613 1-529); conditions: protein: recombinant; tags: N-terminal GST; chain copies: 3; dsDNA, one strand shown
# HSF1, sequence (Q00613 whole entry): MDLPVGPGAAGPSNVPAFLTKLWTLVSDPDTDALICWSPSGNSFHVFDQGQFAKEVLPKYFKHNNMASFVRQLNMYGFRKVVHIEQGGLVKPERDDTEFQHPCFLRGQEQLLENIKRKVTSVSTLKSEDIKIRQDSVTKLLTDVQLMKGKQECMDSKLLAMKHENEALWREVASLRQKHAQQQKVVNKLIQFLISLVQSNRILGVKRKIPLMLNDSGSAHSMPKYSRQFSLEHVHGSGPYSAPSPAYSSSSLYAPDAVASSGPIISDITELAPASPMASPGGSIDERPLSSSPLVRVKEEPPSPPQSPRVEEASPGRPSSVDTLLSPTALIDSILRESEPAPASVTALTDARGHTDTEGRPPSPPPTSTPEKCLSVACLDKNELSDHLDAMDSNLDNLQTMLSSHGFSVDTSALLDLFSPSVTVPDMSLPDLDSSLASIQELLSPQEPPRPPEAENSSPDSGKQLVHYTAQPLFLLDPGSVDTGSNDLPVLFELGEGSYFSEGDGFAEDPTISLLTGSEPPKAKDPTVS
# Procedure, shortened: as §1
# [4] = biological target: T2, SPIC (Homo sapiens, UniProt Q8N5J4 1-248); conditions: protein: recombinant; tags: N-terminal GST; dsDNA, one strand shown
# T2 sequence: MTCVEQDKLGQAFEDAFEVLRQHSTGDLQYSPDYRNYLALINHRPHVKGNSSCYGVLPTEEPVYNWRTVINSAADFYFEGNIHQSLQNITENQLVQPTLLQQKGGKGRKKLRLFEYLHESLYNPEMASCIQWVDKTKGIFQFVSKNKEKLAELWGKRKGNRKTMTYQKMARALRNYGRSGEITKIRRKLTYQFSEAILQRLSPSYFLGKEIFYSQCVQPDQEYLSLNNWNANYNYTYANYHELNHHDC
# Procedure, shortened: as §1
# [5] = biological target: ELF4 (Homo sapiens, UniProt Q99607 1-663); conditions: protein: recombinant; tags: N-terminal GST; dsDNA, one strand shown
# ELF4, sequence (Q99607 whole entry): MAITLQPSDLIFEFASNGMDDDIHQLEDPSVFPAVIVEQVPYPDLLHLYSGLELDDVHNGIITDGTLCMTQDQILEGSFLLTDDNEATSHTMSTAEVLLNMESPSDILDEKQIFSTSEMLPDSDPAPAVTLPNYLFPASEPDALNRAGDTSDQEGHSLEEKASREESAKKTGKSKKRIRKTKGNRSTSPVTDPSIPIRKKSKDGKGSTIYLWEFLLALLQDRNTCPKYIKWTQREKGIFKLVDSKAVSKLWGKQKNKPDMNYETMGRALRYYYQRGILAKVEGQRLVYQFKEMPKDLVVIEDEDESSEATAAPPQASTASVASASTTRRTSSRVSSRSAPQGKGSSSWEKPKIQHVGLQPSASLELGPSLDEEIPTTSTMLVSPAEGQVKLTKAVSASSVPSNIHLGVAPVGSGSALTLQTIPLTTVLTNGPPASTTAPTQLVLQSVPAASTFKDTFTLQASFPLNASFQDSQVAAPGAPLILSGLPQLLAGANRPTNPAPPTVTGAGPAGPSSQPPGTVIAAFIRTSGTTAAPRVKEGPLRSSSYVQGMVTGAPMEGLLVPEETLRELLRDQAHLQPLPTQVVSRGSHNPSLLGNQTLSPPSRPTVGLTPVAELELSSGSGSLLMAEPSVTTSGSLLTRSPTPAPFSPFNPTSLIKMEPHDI
# Procedure, shortened: as §1
# [6] = biological target: T3, ELK4 (Homo sapiens, UniProt P28324-2 1-405); conditions: protein: recombinant; tags: N-terminal GST; dsDNA, one strand shown
# T3 sequence: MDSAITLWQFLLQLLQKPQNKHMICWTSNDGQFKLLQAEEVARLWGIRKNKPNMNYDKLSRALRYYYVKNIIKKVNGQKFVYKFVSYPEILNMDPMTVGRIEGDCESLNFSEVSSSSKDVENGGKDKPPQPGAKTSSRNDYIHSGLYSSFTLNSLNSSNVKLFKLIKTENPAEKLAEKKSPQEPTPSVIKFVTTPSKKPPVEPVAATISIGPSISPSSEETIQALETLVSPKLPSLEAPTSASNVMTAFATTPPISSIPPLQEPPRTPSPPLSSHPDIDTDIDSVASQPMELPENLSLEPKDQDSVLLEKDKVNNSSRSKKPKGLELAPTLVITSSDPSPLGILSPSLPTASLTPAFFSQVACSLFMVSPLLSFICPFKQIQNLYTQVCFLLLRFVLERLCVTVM
# Procedure, shortened: as §1
# [7] = biological target: T4, ETV2 (Homo sapiens, UniProt O00321 1-342); conditions: protein: recombinant; tags: N-terminal GST; dsDNA, one strand shown
# T4 sequence: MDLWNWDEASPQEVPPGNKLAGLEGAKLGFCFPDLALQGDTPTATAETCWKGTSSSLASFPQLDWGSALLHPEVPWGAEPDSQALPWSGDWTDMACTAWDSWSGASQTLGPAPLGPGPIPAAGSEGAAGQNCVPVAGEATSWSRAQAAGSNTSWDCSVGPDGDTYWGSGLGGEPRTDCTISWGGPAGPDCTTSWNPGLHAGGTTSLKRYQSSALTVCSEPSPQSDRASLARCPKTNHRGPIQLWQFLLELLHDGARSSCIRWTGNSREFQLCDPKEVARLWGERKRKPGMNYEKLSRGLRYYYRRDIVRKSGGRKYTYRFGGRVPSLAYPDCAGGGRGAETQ
# Procedure, shortened: as §1
# [8] = biological target: T5, ELF3 (Homo sapiens, UniProt P78545 1-371); conditions: protein: recombinant; tags: N-terminal GST; dsDNA, one strand shown
# T5 sequence: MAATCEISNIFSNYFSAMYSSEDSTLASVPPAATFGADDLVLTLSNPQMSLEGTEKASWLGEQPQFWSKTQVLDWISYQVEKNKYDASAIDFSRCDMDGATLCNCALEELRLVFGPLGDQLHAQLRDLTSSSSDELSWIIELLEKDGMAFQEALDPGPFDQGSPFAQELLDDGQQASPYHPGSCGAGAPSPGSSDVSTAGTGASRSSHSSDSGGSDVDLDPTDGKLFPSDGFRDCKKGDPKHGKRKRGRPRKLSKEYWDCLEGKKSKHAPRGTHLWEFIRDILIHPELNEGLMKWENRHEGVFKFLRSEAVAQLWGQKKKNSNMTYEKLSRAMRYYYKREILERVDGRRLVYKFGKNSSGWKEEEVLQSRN
# Procedure, shortened: as §1
# [9] = biological target: CRX (Homo sapiens, UniProt O43186 1-299); conditions: protein: recombinant; tags: N-terminal GST; dsDNA, one strand shown
# CRX, sequence (O43186 whole entry): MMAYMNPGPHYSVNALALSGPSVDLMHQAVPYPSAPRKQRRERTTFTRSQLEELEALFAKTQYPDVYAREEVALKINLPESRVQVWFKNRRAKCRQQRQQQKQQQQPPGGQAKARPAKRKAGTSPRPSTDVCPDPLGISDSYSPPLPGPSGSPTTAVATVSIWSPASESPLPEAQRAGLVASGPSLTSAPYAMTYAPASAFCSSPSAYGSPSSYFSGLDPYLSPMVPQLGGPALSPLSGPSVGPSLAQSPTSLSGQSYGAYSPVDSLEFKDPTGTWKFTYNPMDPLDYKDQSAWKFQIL
# Procedure, shortened: as §1
# [10] = biological target: ETV1 (Homo sapiens, UniProt P50549 1-477); conditions: protein: recombinant; tags: N-terminal GST; dsDNA, one strand shown
# ETV1, sequence (P50549 whole entry): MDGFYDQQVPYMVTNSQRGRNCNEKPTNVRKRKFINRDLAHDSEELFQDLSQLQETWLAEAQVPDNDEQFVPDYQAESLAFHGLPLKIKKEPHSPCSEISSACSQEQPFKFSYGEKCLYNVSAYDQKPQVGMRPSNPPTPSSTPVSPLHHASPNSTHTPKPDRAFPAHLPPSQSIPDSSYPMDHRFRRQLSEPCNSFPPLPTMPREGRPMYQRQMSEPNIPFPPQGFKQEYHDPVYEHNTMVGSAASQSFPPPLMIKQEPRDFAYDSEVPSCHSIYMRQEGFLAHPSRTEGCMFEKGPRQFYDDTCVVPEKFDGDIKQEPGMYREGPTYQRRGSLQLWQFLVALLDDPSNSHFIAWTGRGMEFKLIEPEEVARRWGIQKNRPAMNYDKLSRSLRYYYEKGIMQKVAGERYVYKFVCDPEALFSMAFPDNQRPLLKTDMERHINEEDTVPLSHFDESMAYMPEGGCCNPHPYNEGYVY
# Procedure, shortened: as §1
# [11] = biological target: T6, ERF (Homo sapiens, UniProt P50548 1-548); conditions: protein: recombinant; tags: N-terminal GST; dsDNA, one strand shown
# T6 sequence: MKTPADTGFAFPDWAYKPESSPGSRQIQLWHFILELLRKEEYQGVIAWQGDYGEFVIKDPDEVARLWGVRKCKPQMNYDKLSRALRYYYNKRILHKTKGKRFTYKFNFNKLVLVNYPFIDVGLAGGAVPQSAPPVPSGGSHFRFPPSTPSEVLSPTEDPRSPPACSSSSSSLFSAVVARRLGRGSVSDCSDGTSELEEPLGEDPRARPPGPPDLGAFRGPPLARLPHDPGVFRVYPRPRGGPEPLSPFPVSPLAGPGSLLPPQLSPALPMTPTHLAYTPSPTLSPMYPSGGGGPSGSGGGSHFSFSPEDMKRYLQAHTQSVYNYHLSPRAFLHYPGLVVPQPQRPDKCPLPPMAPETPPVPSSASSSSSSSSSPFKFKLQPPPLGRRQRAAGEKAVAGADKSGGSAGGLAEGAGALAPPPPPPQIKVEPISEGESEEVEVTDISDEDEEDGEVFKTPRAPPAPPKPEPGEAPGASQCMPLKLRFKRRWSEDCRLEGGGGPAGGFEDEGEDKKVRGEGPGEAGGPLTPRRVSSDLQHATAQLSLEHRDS
# Procedure, shortened: as §1
# [12] = biological target: T7, ETV3L (Homo sapiens, UniProt Q6ZN32 1-361); conditions: protein: recombinant; tags: N-terminal GST; dsDNA, one strand shown
# T7 sequence: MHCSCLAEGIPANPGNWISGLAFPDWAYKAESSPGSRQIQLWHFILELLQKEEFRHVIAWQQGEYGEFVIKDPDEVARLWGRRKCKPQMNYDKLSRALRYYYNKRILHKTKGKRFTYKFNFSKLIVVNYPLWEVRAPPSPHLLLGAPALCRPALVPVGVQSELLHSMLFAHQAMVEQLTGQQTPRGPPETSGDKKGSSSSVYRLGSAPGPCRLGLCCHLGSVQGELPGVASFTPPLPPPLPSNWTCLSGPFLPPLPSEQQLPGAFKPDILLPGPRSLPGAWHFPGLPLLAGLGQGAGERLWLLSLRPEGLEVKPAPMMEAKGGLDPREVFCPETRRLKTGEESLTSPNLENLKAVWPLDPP
# Procedure, shortened: as §1
# [13] = biological target: T8, ETS2 (Homo sapiens, UniProt P15036 1-469); conditions: protein: recombinant; tags: N-terminal GST; dsDNA, one strand shown
# T8 sequence: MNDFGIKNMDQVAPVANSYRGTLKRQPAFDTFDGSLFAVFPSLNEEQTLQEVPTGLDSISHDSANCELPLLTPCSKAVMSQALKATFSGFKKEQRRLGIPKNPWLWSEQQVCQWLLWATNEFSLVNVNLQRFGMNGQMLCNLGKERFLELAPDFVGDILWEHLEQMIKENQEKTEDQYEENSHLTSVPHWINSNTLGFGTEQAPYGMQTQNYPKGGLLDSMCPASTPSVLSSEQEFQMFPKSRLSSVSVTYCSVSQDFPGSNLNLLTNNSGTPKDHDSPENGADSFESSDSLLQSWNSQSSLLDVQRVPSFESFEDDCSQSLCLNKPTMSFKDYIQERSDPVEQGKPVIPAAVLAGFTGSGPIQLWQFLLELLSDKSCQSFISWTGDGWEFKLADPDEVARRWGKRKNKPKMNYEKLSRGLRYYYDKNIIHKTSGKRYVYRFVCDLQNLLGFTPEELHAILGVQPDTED
# Procedure, shortened: as §1
# [14] = biological target: T9, SPDEF (Homo sapiens, UniProt O95238 1-335); conditions: protein: recombinant; tags: N-terminal GST; dsDNA, one strand shown
# T9 sequence: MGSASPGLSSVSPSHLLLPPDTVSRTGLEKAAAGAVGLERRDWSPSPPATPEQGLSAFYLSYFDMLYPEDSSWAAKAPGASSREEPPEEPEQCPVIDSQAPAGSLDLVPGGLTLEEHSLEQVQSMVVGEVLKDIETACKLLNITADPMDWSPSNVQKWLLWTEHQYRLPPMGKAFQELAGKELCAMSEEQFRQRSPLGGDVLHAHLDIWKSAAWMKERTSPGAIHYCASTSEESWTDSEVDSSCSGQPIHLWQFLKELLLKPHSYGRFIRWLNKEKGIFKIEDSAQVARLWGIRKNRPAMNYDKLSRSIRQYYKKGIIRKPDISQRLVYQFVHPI
# Procedure, shortened: as §1
# [15] = biological target: T10, ETV7 (Homo sapiens, UniProt Q9Y603 1-341); conditions: protein: recombinant; tags: N-terminal GST; dsDNA, one strand shown
# T10 sequence: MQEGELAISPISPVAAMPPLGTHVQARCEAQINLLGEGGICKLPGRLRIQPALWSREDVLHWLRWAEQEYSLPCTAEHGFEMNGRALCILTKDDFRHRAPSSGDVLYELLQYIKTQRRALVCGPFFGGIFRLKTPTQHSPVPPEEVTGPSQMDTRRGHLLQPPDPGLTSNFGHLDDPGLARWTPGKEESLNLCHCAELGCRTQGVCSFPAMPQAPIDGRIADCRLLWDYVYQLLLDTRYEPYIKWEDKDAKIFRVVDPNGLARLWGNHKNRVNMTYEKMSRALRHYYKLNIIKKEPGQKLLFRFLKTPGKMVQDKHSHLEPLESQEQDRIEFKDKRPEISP
# Procedure, shortened: as §1
# [16] = biological target: T11, ELF5 (Homo sapiens, UniProt Q9UKW6-2 1-255); conditions: protein: recombinant; tags: N-terminal GST; dsDNA, one strand shown
# T11 sequence: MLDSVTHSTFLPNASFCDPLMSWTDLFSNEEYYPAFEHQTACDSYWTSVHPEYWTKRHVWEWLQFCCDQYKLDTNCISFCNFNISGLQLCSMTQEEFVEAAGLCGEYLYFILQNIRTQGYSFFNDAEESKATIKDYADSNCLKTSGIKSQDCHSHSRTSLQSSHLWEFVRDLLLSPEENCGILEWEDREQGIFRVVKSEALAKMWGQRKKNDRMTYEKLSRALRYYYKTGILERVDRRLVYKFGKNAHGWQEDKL
# Procedure, shortened: as §1
# [17] = biological target: T12, ETV3 (Homo sapiens, UniProt P41162-2 1-143); conditions: protein: recombinant; tags: N-terminal GST; dsDNA, one strand shown
# T12 sequence: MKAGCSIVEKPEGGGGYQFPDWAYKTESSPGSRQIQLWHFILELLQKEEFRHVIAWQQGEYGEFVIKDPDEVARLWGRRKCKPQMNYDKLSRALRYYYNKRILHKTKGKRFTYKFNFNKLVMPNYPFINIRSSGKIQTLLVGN
# Procedure, shortened: as §1
# [18] = biological target: ETV6 (Homo sapiens, UniProt P41212 1-452); conditions: protein: recombinant; tags: N-terminal GST; dsDNA, one strand shown
# ETV6, sequence (P41212 whole entry): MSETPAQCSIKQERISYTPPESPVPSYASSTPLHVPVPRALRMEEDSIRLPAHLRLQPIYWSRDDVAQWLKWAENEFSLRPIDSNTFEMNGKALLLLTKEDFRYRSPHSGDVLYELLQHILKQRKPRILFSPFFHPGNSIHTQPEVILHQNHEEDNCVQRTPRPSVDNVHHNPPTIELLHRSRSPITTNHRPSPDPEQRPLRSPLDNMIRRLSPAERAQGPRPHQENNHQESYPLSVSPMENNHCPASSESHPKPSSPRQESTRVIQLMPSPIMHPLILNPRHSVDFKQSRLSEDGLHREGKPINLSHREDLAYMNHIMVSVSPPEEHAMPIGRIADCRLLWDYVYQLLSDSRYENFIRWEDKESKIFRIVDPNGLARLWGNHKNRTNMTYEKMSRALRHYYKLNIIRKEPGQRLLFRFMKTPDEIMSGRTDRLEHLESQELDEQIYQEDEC
# Procedure, shortened: as §1
sequence,measurement,setting,value
CTCATG,binding signal,[1],"1.27 fold enrichment (6-mer frequency, TF over GST control)"
same,binding signal,[2],"1.28 fold enrichment (6-mer frequency, TF over GST control)"
same,binding signal,[3],"1.04 fold enrichment (6-mer frequency, TF over GST control)"
same,binding signal,[4],"1.35 fold enrichment (6-mer frequency, TF over GST control)"
same,binding signal,[5],"1.19 fold enrichment (6-mer frequency, TF over GST control)"
same,binding signal,[6],"1.28 fold enrichment (6-mer frequency, TF over GST control)"
same,binding signal,[7],"1.24 fold enrichment (6-mer frequency, TF over GST control)"
same,binding signal,[8],"1.2 fold enrichment (6-mer frequency, TF over GST control)"
same,binding signal,[9],"1.05 fold enrichment (6-mer frequency, TF over GST control)"
same,binding signal,[10],"1.29 fold enrichment (6-mer frequency, TF over GST control)"
same,binding signal,[11],"1.18 fold enrichment (6-mer frequency, TF over GST control)"
same,binding signal,[12],"1.22 fold enrichment (6-mer frequency, TF over GST control)"
same,binding signal,[13],"1.21 fold enrichment (6-mer frequency, TF over GST control)"
same,binding signal,[14],"1.18 fold enrichment (6-mer frequency, TF over GST control)"
same,binding signal,[15],"1.18 fold enrichment (6-mer frequency, TF over GST control)"
same,binding signal,[16],"1.19 fold enrichment (6-mer frequency, TF over GST control)"
same,binding signal,[17],"1.22 fold enrichment (6-mer frequency, TF over GST control)"
same,binding signal,[18],"1.17 fold enrichment (6-mer frequency, TF over GST control)"
